ChEMBL document CHEMBL1157539, “Thousands of chemical starting points for antimalarial lead identification” (Nature, 2010)

Tests used:
Type in all cases: functional
Plasmodium falciparum [1] = assay: GSK_TCMDC: Inhibition of Plasmodium falciparum 3D7 in whole red blood cells, using parasite LDH activity as an index of growth. Test compounds present at 2uM
Plasmodium falciparum [2] = assay: GSK_TCMDC: Inhibition of Plasmodium falciparum Dd2 in whole red blood cells, using parasite LDH activity as an index of growth. Test compounds present at 2uM
HepG2 = assay: GSK_TCMDC: Percent inhibition of human HepG2 cell line. Test compounds present at 10uM.

Row | Structure (SMILES) | Inhibition (Plasmodium falciparum [1]) [%] | Inhibition (Plasmodium falciparum [2]) [%] | Inhibition (HepG2) [%]
1 | CCn1cc2c3c(cc(C(=O)N[C@@H](Cc4ccccc4)[C@H](O)CNC4CCOCC4)cc31)N(C)S(=O)(=O)CC2 | 98 | 98 | 0
2 | CN(C)c1ccc(CN2CCC(CNC(=O)c3cc(-c4cccc(C(F)(F)F)c4)cs3)C2)cc1.O=C(O)C(F)(F)F (stereo not drawn) | 96 | 34 | 39
3 | COc1ccc(CCCc2nc(N)nc(N)c2-c2ccc(Cl)cc2)cc1 | 94 | 0 | 65
4 | CCOc1cc2c(cc1OCC)C(c1cc(OC)c(O)cc1Cl)NCC2 (stereo not drawn) | 100 | 97 | 15
5 | CCCCCCCCc1nc(C)c(Br)c(O)c1Br | 96 | 95 | 2
6 | CCOc1ccc(-c2nonc2NC(=O)c2ccc(F)cc2)cc1OCC | 100 | 99 | 36
7 | N#Cc1ccc(-c2ccc(C(=O)NCCCCN3CCC(c4ccc5c(c4OCC(N)=O)CCCC5)CC3)nc2)cc1 | 100 | 97 | 21
8 | O=C(NC(c1ccccc1)c1ccccc1)C(c1cc2ccccc2o1)N1CCN(C(c2ccccc2)c2ccccc2)CC1 (stereo not drawn) | 95 | 78 | 0
9 | CCC(C)(C)c1ccc(OCC(O)CN2CCCCC2)c(C(C)(C)CC)c1 (stereo not drawn) | 91 | 26 | 14
10 | Cc1cc(-c2ccc3c(c2)CCN(CCC2CCC(NC(=O)/C=C/c4cccc(Cl)c4)CC2)CC3)on1.Cl (stereo not drawn) | 100 | 49 | 16
11 | CC(Oc1ccc(Cl)cc1Cl)c1nc(-c2ccc(NC(=O)c3ccco3)cc2)no1 (stereo not drawn) | 92 | 82 | 7
